Legend:
Test in all cases: DAPPL (digital affinity profiling via proximity ligation, sequencing); 10 mM Tris-HCl pH 7.5, 50 mM NaCl, 1 mM DTT, 4% glycerol, room temperature, 30 min; GST-TFs on glutathione beads, 16-mer random dsDNA library, 0.1% formaldehyde crosslink after washing; high values mean tight binding
FLI1 = biological target: T1, FLI1 (Homo sapiens, UniProt Q01543 1-452); conditions: protein: recombinant; tags: N-terminal GST; dsDNA, one strand shown
T1 sequence: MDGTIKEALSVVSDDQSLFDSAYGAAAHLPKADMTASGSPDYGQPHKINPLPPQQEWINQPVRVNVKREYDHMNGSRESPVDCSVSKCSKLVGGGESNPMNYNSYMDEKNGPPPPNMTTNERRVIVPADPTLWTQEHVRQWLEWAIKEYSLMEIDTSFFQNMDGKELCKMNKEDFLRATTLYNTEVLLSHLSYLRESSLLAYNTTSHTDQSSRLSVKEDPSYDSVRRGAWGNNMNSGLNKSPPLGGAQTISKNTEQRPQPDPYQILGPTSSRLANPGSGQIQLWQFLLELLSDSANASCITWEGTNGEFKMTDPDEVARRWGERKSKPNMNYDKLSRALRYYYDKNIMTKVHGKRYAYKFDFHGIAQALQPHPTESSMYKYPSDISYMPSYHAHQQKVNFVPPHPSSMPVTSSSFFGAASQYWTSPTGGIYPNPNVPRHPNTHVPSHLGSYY
Method in brief: (§1)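 Binding signal is defined as a hexamer's read frequency for one factor over its frequency for the tag-only sample. To obtain reads, GST-fused human transcription factors were expressed in yeast, captured on glutathione beads, barcoded with DNA and pooled with that sample. Pools met 200 nmole of a 16-mer random double-stranded DNA library in Tris/NaCl/DTT/glycerol buffer for 30 min at room temperature before washing, 0.1% formaldehyde crosslinking, proximity ligation (BsaI/T4 ligase, 1 h, 37 °C), PCR and Illumina NextSeq500 sequencing.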

ELK1 = biological target: T2, ELK1 (Homo sapiens, UniProt P19419 1-428); conditions: protein: recombinant; tags: N-terminal GST; dsDNA, one strand shown
T2 sequence: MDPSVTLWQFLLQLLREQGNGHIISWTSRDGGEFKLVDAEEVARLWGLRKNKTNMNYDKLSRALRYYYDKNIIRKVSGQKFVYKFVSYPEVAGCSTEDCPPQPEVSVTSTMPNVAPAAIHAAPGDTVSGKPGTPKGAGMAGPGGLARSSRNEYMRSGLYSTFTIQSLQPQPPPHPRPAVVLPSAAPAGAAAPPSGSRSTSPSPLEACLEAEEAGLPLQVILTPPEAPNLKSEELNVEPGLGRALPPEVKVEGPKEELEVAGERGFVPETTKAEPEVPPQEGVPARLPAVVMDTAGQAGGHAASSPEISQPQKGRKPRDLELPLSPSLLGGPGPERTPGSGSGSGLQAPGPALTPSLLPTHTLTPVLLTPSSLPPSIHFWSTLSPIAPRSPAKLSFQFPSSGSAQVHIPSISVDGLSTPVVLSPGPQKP
Method in brief: as §1

GABPA = biological target: T3, GABPA (Homo sapiens, UniProt Q06546 1-454); conditions: protein: recombinant; tags: N-terminal GST; dsDNA, one strand shown
T3 sequence: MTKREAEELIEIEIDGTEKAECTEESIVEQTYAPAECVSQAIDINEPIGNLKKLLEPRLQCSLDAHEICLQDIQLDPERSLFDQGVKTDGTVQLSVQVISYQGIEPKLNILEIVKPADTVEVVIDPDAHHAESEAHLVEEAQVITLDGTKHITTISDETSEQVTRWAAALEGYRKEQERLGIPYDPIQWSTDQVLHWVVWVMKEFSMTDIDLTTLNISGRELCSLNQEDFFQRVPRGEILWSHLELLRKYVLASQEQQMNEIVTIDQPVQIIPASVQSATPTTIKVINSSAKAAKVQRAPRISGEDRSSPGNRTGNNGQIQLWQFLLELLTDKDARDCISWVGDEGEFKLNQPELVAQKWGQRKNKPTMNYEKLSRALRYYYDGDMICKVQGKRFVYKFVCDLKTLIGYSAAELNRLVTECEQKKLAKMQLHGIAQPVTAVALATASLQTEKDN
Method in brief: as §1

ERG = biological target: T4, ERG (Homo sapiens, UniProt P11308 1-479); conditions: protein: recombinant; tags: N-terminal GST; dsDNA, one strand shown
T4 sequence: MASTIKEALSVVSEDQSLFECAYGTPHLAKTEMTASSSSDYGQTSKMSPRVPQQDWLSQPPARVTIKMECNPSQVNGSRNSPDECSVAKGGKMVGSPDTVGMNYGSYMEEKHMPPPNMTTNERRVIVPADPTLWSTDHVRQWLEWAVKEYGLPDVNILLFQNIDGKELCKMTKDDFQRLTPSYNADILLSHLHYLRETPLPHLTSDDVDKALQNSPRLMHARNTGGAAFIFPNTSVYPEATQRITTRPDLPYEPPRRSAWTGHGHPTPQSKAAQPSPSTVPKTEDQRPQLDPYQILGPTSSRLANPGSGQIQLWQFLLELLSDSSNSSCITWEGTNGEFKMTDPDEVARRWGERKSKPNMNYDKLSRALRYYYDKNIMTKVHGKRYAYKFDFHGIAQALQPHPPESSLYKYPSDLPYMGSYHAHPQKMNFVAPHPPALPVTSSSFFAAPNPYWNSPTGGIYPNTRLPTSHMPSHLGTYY
Method in brief: as §1

ELF1 = ELF1 (Homo sapiens, UniProt P32519 1-619); conditions: protein: recombinant; tags: N-terminal GST; dsDNA, one strand shown
Method in brief: as §1

EHF = biological target: T5, EHF (Homo sapiens, UniProt Q9NZC4 1-300); conditions: protein: recombinant; tags: N-terminal GST; dsDNA, one strand shown
T5 sequence: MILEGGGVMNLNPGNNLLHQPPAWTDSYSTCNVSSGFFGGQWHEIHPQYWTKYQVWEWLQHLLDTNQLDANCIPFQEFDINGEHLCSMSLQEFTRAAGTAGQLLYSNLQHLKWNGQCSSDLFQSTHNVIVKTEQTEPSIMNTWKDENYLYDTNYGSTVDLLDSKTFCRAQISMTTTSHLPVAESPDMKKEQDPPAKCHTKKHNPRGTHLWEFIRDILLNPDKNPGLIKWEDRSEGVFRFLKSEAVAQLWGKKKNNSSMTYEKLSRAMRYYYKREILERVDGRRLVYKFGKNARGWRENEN
Method in brief: as §1

SPI1 = SPI1 (Homo sapiens, UniProt P17947 1-270); conditions: protein: recombinant; tags: N-terminal GST; dsDNA, one strand shown
Method in brief: as §1

SPIB = SPIB (Homo sapiens, UniProt Q01892 1-262); conditions: protein: recombinant; tags: N-terminal GST; dsDNA, one strand shown
Method in brief: as §1

ELK3 = biological target: T6, ELK3 (Homo sapiens, UniProt P41970 1-407); conditions: protein: recombinant; tags: N-terminal GST; dsDNA, one strand shown
T6 sequence: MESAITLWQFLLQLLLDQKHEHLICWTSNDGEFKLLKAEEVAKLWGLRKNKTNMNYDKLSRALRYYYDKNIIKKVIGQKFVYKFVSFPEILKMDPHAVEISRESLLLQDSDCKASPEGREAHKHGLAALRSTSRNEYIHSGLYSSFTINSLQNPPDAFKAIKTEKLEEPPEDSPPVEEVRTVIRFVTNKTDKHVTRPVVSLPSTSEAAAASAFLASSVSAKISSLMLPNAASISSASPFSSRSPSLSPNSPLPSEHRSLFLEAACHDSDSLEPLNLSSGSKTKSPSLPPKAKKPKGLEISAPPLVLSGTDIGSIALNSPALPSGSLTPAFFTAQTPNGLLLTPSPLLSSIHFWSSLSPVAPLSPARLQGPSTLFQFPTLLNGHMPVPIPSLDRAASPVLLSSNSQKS
Method in brief: as §1

FEV = biological target: T7, FEV (Homo sapiens, UniProt Q99581 1-238); conditions: protein: recombinant; tags: N-terminal GST; dsDNA, one strand shown
T7 sequence: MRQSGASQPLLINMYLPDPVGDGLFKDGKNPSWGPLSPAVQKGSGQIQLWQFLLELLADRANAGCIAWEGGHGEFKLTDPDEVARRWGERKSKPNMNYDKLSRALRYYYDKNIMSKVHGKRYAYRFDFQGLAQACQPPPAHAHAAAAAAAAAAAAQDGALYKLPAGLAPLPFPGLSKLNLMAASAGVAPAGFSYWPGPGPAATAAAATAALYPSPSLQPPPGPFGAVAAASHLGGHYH
Method in brief: as §1

ETV5 = ETV5 (Homo sapiens, UniProt P41161 1-510); conditions: protein: recombinant; tags: N-terminal GST; dsDNA, one strand shown
Method in brief: as §1

HSF1 = HSF1 (Homo sapiens, UniProt Q00613 1-529); conditions: protein: recombinant; tags: N-terminal GST; chain copies: 3; dsDNA, one strand shown
Method in brief: as §1

SPIC = biological target: T8, SPIC (Homo sapiens, UniProt Q8N5J4 1-248); conditions: protein: recombinant; tags: N-terminal GST; dsDNA, one strand shown
T8 sequence: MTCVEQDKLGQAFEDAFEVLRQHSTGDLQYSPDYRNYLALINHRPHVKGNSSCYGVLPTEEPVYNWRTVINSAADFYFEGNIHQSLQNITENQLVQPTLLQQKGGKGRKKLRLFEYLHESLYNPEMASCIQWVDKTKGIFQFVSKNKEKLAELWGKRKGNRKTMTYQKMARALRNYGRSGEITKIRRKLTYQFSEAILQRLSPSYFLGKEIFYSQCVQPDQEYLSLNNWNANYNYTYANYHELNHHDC
Method in brief: as §1

ELF4 = ELF4 (Homo sapiens, UniProt Q99607 1-663); conditions: protein: recombinant; tags: N-terminal GST; dsDNA, one strand shown
Method in brief: as §1

ELK4 = biological target: T9, ELK4 (Homo sapiens, UniProt P28324-2 1-405); conditions: protein: recombinant; tags: N-terminal GST; dsDNA, one strand shown
T9 sequence: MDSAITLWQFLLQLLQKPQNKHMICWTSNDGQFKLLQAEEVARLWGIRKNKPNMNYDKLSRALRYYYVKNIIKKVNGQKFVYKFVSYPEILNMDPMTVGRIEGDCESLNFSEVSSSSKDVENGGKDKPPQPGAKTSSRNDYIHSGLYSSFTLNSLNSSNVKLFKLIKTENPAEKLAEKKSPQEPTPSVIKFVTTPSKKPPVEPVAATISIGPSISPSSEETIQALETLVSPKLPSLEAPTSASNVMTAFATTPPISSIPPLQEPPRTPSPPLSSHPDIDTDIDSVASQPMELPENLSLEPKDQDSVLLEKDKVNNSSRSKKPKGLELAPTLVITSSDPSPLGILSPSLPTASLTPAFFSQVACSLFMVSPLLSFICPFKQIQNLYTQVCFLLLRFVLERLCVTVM
Method in brief: as §1

ETV2 = biological target: T10, ETV2 (Homo sapiens, UniProt O00321 1-342); conditions: protein: recombinant; tags: N-terminal GST; dsDNA, one strand shown
T10 sequence: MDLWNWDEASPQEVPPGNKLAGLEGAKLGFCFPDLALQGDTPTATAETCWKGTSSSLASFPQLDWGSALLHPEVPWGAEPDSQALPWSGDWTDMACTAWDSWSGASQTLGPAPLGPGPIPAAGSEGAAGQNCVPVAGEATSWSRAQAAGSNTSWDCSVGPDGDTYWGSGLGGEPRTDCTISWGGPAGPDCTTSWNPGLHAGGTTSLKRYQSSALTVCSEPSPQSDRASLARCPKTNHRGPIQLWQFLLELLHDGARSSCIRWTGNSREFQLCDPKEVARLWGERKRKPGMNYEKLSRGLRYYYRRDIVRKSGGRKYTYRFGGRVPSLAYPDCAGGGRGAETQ
Method in brief: as §1

CRX = CRX (Homo sapiens, UniProt O43186 1-299); conditions: protein: recombinant; tags: N-terminal GST; dsDNA, one strand shown
Method in brief: as §1

ETV1 = ETV1 (Homo sapiens, UniProt P50549 1-477); conditions: protein: recombinant; tags: N-terminal GST; dsDNA, one strand shown
Method in brief: as §1

ELF1, sequence (P32519 whole entry): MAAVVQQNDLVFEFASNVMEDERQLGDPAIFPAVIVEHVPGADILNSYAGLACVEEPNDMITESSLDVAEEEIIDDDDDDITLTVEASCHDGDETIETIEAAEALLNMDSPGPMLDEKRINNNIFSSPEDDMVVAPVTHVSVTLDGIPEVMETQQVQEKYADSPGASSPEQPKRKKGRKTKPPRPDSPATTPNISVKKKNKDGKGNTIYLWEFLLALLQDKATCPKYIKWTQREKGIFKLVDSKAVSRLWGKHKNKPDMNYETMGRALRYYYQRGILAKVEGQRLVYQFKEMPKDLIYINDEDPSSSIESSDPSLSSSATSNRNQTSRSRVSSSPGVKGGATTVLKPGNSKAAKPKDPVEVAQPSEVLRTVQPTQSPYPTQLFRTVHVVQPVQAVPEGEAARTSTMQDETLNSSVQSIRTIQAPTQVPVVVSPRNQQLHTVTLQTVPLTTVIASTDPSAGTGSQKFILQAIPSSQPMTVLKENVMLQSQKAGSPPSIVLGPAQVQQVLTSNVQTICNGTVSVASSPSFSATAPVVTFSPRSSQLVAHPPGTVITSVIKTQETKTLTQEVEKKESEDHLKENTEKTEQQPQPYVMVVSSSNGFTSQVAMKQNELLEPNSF
SPIB, sequence (Q01892 whole entry): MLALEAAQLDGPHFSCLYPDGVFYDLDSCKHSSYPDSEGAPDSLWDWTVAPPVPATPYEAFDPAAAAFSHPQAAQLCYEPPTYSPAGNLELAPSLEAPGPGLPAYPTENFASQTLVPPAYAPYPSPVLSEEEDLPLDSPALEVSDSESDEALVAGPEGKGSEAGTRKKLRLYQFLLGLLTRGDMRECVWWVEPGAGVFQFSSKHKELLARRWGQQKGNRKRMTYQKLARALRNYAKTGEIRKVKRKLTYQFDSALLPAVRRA
CRX, sequence (O43186 whole entry): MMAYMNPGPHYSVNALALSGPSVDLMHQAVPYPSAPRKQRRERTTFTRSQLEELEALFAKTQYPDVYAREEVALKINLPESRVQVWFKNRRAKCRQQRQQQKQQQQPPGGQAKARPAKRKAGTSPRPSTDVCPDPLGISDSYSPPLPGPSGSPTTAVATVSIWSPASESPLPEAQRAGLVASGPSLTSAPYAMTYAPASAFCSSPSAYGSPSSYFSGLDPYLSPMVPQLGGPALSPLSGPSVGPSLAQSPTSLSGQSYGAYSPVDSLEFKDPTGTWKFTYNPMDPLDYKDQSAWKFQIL
ETV1, sequence (P50549 whole entry): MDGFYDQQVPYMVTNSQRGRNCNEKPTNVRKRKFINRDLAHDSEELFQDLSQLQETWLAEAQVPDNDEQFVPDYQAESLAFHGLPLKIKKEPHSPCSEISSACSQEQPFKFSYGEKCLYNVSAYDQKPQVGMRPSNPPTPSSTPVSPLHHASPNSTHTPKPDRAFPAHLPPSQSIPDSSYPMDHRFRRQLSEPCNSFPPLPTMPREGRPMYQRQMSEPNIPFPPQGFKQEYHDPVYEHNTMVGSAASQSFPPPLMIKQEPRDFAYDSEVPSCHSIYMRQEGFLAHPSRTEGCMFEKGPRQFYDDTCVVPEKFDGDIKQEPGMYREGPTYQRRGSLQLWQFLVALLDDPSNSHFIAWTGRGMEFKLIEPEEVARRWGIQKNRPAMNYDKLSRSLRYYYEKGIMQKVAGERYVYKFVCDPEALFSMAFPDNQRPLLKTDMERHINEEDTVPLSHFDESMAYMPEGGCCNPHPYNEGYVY
HSF1, sequence (Q00613 whole entry): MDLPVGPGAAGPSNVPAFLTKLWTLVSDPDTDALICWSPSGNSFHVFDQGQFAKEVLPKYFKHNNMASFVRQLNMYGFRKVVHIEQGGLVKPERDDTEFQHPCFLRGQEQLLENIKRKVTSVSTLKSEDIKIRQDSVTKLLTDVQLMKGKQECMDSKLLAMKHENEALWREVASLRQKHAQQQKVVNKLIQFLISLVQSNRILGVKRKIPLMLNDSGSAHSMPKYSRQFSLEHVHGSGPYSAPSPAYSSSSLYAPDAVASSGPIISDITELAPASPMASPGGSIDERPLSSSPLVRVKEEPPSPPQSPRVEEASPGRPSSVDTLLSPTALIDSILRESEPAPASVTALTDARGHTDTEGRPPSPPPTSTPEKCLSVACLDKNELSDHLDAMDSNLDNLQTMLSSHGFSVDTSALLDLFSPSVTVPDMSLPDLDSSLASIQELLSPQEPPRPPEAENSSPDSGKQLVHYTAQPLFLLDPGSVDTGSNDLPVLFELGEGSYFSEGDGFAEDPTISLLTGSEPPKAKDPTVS
ELF4, sequence (Q99607 whole entry): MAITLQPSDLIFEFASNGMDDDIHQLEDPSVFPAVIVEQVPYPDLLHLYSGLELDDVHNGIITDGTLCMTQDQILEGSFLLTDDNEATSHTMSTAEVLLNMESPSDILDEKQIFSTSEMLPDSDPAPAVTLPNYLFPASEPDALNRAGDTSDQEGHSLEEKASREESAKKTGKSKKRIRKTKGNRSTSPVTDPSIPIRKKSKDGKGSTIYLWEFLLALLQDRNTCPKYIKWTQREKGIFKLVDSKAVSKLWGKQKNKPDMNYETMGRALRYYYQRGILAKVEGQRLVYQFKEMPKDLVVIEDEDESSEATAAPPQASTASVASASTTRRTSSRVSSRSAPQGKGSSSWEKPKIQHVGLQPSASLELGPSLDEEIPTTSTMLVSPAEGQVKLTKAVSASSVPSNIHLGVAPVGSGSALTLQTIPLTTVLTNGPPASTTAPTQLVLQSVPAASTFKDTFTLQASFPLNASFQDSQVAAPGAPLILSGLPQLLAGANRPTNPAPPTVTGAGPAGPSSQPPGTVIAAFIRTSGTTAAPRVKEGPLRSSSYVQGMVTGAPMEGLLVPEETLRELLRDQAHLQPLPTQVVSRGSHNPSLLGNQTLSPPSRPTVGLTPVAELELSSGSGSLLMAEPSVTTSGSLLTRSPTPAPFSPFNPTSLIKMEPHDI
ETV5, sequence (P41161 whole entry): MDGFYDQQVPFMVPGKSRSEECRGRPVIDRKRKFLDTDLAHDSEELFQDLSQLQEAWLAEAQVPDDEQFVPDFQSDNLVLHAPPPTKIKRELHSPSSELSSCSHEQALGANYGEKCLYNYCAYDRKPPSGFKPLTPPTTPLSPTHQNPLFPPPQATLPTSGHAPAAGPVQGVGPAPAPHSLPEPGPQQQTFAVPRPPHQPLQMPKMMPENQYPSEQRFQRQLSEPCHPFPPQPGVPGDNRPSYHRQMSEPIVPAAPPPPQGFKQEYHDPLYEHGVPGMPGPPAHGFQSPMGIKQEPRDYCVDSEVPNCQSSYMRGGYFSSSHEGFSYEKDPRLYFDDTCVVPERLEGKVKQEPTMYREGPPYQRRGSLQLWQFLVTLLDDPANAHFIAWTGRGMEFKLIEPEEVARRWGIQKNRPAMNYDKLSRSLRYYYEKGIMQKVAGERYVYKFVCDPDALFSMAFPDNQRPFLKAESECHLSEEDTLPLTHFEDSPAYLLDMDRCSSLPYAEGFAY

Sequence	binding signal (FLI1)	binding signal (ELK1)	binding signal (GABPA)	binding signal (ERG)	binding signal (ELF1)	binding signal (EHF)	binding signal (SPI1)	binding signal (SPIB)	binding signal (ELK3)	binding signal (FEV)	binding signal (ETV5)	binding signal (HSF1)	binding signal (SPIC)	binding signal (ELF4)	binding signal (ELK4)	binding signal (ETV2)	binding signal (CRX)	binding signal (ETV1)
TTTGGC	1.33 fold enrichment (6-mer frequency, TF over GST control)	1.27 fold enrichment (6-mer frequency, TF over GST control)	1.25 fold enrichment (6-mer frequency, TF over GST control)	1.12 fold enrichment (6-mer frequency, TF over GST control)	1.27 fold enrichment (6-mer frequency, TF over GST control)	1.2 fold enrichment (6-mer frequency, TF over GST control)	1.22 fold enrichment (6-mer frequency, TF over GST control)	1.29 fold enrichment (6-mer frequency, TF over GST control)	1.1 fold enrichment (6-mer frequency, TF over GST control)	1.27 fold enrichment (6-mer frequency, TF over GST control)	1.32 fold enrichment (6-mer frequency, TF over GST control)	1.23 fold enrichment (6-mer frequency, TF over GST control)	1.45 fold enrichment (6-mer frequency, TF over GST control)	1.26 fold enrichment (6-mer frequency, TF over GST control)	1.23 fold enrichment (6-mer frequency, TF over GST control)	1.31 fold enrichment (6-mer frequency, TF over GST control)	1.49 fold enrichment (6-mer frequency, TF over GST control)	1.22 fold enrichment (6-mer frequency, TF over GST control)
TATCTG	1.3 fold enrichment (6-mer frequency, TF over GST control)	1.12 fold enrichment (6-mer frequency, TF over GST control)	1.21 fold enrichment (6-mer frequency, TF over GST control)	1.25 fold enrichment (6-mer frequency, TF over GST control)	1.26 fold enrichment (6-mer frequency, TF over GST control)	1.16 fold enrichment (6-mer frequency, TF over GST control)	1.21 fold enrichment (6-mer frequency, TF over GST control)	1.16 fold enrichment (6-mer frequency, TF over GST control)	1.21 fold enrichment (6-mer frequency, TF over GST control)	1.15 fold enrichment (6-mer frequency, TF over GST control)	1.15 fold enrichment (6-mer frequency, TF over GST control)	1.36 fold enrichment (6-mer frequency, TF over GST control)	1.17 fold enrichment (6-mer frequency, TF over GST control)	1.14 fold enrichment (6-mer frequency, TF over GST control)	1.25 fold enrichment (6-mer frequency, TF over GST control)	1.33 fold enrichment (6-mer frequency, TF over GST control)	1.46 fold enrichment (6-mer frequency, TF over GST control)	1.2 fold enrichment (6-mer frequency, TF over GST control)
